# Measured values: PubChem BioAssay (Tox21)
# Inconclusive results are not listed. Active and inactive are the calls of the source. Calls come from the whole dose curve; as a rule, active = well fitted cell-killing curve with a large enough effect in the repeat runs; inconclusive = weak or mixed curves, or effect the other way; inactive = flat fitted curve, though single readings scatter.
# Assay: cAMP Responsive Elements (CRE) small molecule antagonists, cell-based qHTS assay: qHTS cell viability counter screen (AID 2060913); note: nearly all actives have a fitted effect of over 40% in size
# Details: CRE-bla HEK293T viability, CellTiter-Glo luminescence, 5 h; series mostly up to 92.4 µM; viability change, negative = cytotoxic: at the top concentration
# Summary of the method: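 CRE-bla HEK293T cells (2,000/well, 18 h) given compound plus NKH477 0.25 uM final for 3 h at 37C; viability counter-screen by CellTiter-Glo luminescence in same wells after 30 min.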
# % is set by controls: 0 for no effect and ±100 for the full control effect.
Compound,"viability change, negative = cytotoxic",Potency
CC(C)NCC(O)COc1cccc2[nH]ccc12 (stereo not given),5.49% [at 42.5 µM] (inactive),
Cc1ccc(N)nc1,8.33% (inactive),
Cc1cc2c(cc1C(F)(F)F)N(C(=O)Nc1ccc(Oc3cccnc3C)nc1)CC2,-2.5% (inactive),
CCC(C)CO (stereo not given),-5.88% (inactive),
CCC(C)(C)c1cc(O)c(C(C)(C)CC)cc1O,2.27% (inactive),
C=CCOc1cc(Cl)ccc1C(=O)NCCN(CC)CC,-3.62% [at 42.5 µM] (inactive),
NC(=O)NS(=O)(=O)c1ccc(Cl)cc1,3.57% [at 42.5 µM] (inactive),
CC(=O)/C=C/C1C(C)=CCC(C)C1(C)C (stereo not given),4.17% (inactive),
CSCCC=O,,inactive
COc1cc(C(=O)NCCCCCC(=O)O)cc(OC)c1OC,0.377% [at 42.5 µM] (inactive),
O=Cc1ccccc1[N+](=O)[O-],19.2% (inactive),
CC(C)c1ccc(S(=O)(=O)O)cc1,,inactive
CC(C)N(C)C,-5.76% (inactive),
CCCCCC[C@@H](CCC)C(=O)O,8.25% [at 42.5 µM] (inactive),
O=CO,-5.83% [at 8.39 µM] (inactive),
O=C(c1ccccc1)c1ccc(O)c(O)c1O,,inactive
C/C=C(\C)C(=O)OCCc1ccccc1,-1.03% (inactive),
CC1OC(=O)C(C)OC1=O (stereo not given),3.4% (inactive),
C=C(C)C(=O)OCCN(CC)CC,0.0675% (inactive),
C=C(C)C(=O)OCCCCCCCCCCCCCCCCCC,12.4% [at 18.9 µM] (inactive),

Compound,"viability change, negative = cytotoxic",Potency
CC(Cc1ccccc1)(NC(=O)CN)c1ccccc1 (stereo not given),3.42% [at 42.5 µM] (inactive),
O=C(CCNNC(=O)c1ccncc1)NCc1ccccc1,-2.24% [at 42.5 µM] (inactive),
CN(C)c1ccc(CCO)cc1,6.41% (inactive),
OCCC(O)CO (stereo not given),20.2% (inactive),
COc1ccc2nc(SCc3ncc(C)c(OC)c3C)[nH]c2c1,6.29% [at 42.5 µM] (inactive),
C/C=C1/C(=O)C[C@H]2[C@@H]3CCC4=CC(=O)CC[C@]4(C)[C@H]3CC[C@]12C,-0.825% (inactive),
Nc1ccc(F)c([N+](=O)[O-])c1,16% (inactive),
CC(C)(C)c1ccc(C(O)CCCN2CCC(C(O)(c3ccccc3)c3ccccc3)CC2)cc1 (stereo not given),2.23% [at 42.5 µM] (inactive),
CCCCCC[C@@H](O)C/C=C\CCCCCCCC(=O)O,1% (inactive),
CCOC(=O)Cn1c(=O)sc2cccc(Cl)c21,-3.95% (inactive),
CC(CC(=O)Cl)CC(C)(C)C (stereo not given),17.6% (inactive),
CCc1ccccc1O,,inactive
O=C(OCc1ccccc1)C(=O)OCc1ccccc1,2.36% (inactive),
Cc1cc(O)c(Cl)cc1C,0.451% (inactive),
O=C(CCN1CCN(CCO)CC1)N1c2ccccc2Sc2ccc(C(F)(F)F)cc21,-2.4% [at 42.5 µM] (inactive),
CCCCCCCCCCCCC,-0.928% (inactive),
CC(c1cc(C(C)(C)C)cc(C(C)(C)C)c1O)c1cc(C(C)(C)C)cc(C(C)(C)C)c1O,-6.48% (inactive),
CCCOCCOCCO,-0.436% (inactive),
CNc1ncnc2nc[nH]c12,3.88% (inactive),
CC(C)(Oc1ccc(Cl)cc1)C(=O)OCCCOC(=O)C(C)(C)Oc1ccc(Cl)cc1,-5.25% [at 42.5 µM] (inactive),

# Assay: cAMP Responsive Elements (CRE) small molecule agonists, cell-based qHTS assay: qHTS cell viability counter screen (AID 2060914); note: nearly all actives have a fitted effect of over 50% in size
# Details: CRE-bla HEK293T viability, CellTiter-Glo luminescence, 5 h; series mostly up to 92.4 µM; activity change, negative = cytotoxicity: at the top concentration
# Summary of the method: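 In the same wells as the reporter read, viability of CRE-bla HEK 293T cells was quantified by CellTiter-Glo luminescence after a 3 h compound exposure.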
Compound,"activity change, negative = cytotoxicity",Potency
CC(C)NCC(O)COc1cccc2[nH]ccc12 (stereo not given),-10.7% [at 42.5 µM] (inactive),
Cc1ccc(N)nc1,4.71% (inactive),
Cc1cc2c(cc1C(F)(F)F)N(C(=O)Nc1ccc(Oc3cccnc3C)nc1)CC2,-0.822% (inactive),
CCC(C)CO (stereo not given),-13% (inactive),
CCC(C)(C)c1cc(O)c(C(C)(C)CC)cc1O,0.0459% (inactive),
C=CCOc1cc(Cl)ccc1C(=O)NCCN(CC)CC,-2.17% [at 42.5 µM] (inactive),
NC(=O)NS(=O)(=O)c1ccc(Cl)cc1,1.31% [at 42.5 µM] (inactive),
CC(=O)/C=C/C1C(C)=CCC(C)C1(C)C (stereo not given),-2.03% (inactive),
CSCCC=O,,inactive
COc1cc(C(=O)NCCCCCC(=O)O)cc(OC)c1OC,-0.498% [at 42.5 µM] (inactive),
O=Cc1ccccc1[N+](=O)[O-],4.63% (inactive),
CC(C)c1ccc(S(=O)(=O)O)cc1,,inactive
CC(C)N(C)C,-4.88% (inactive),
CCCCCC[C@@H](CCC)C(=O)O,2.63% [at 42.5 µM] (inactive),
O=CO,-4.64% [at 8.39 µM] (inactive),
O=C(c1ccccc1)c1ccc(O)c(O)c1O,,inactive
C/C=C(\C)C(=O)OCCc1ccccc1,8.33% (inactive),
CC1OC(=O)C(C)OC1=O (stereo not given),5.96% (inactive),
C=C(C)C(=O)OCCN(CC)CC,-2.53% (inactive),
C=C(C)C(=O)OCCCCCCCCCCCCCCCCCC,2.15% [at 18.9 µM] (inactive),

Compound,"activity change, negative = cytotoxicity",Potency
CC(Cc1ccccc1)(NC(=O)CN)c1ccccc1 (stereo not given),21.1% [at 42.5 µM] (inactive),
O=C(CCNNC(=O)c1ccncc1)NCc1ccccc1,-3.48% [at 42.5 µM] (inactive),
CN(C)c1ccc(CCO)cc1,10.5% (inactive),
OCCC(O)CO (stereo not given),0.579% (inactive),
COc1ccc2nc(SCc3ncc(C)c(OC)c3C)[nH]c2c1,18.9% [at 42.5 µM] (inactive),
C/C=C1/C(=O)C[C@H]2[C@@H]3CCC4=CC(=O)CC[C@]4(C)[C@H]3CC[C@]12C,-3.77% (inactive),
Nc1ccc(F)c([N+](=O)[O-])c1,1.89% (inactive),
CC(C)(C)c1ccc(C(O)CCCN2CCC(C(O)(c3ccccc3)c3ccccc3)CC2)cc1 (stereo not given),13.6% [at 42.5 µM] (inactive),
CCCCCC[C@@H](O)C/C=C\CCCCCCCC(=O)O,7.06% (inactive),
CCOC(=O)Cn1c(=O)sc2cccc(Cl)c21,-19% (inactive),
CC(CC(=O)Cl)CC(C)(C)C (stereo not given),7.17% (inactive),
CCc1ccccc1O,,inactive
O=C(OCc1ccccc1)C(=O)OCc1ccccc1,2.51% (inactive),
Cc1cc(O)c(Cl)cc1C,4.2% (inactive),
O=C(CCN1CCN(CCO)CC1)N1c2ccccc2Sc2ccc(C(F)(F)F)cc21,-1.06% [at 42.5 µM] (inactive),
CCCCCCCCCCCCC,0.425% (inactive),
CC(c1cc(C(C)(C)C)cc(C(C)(C)C)c1O)c1cc(C(C)(C)C)cc(C(C)(C)C)c1O,-2.24% (inactive),
CCCOCCOCCO,5.24% (inactive),
CNc1ncnc2nc[nH]c12,2.44% (inactive),
CC(C)(Oc1ccc(Cl)cc1)C(=O)OCCCOC(=O)C(C)(C)Oc1ccc(Cl)cc1,-6.8% [at 42.5 µM] (inactive),
